Common to all, as to assay: NCI-60 one-dose screen, 48 h (100 = growth as untreated, 0 = no growth, -100 = all killed)
Common to all, as to conditions: 10 µM unless noted

The subject of assay [1] is HCT-15 colon.
The subject of assay [2] is HT29 colon.
Assay [3] concerns SNB-75 CNS.
For assay [4], the system named is SNB-19 CNS.
In assay [5] the test system is U251 CNS.
Assay [6] deals with PC-3 prostate.
Assay [7] deals with SK-MEL-5 melanoma.
Assay [8] relates to UACC-62 melanoma.
The subject of assay [9] is LOX IMVI melanoma.
Assay [10] deals with SK-MEL-28 melanoma.
The subject of assay [11] is SK-MEL-2 melanoma.
Assay [12] deals with EKVX NSCLC.
For assay [13], the system named is SN12C renal.
In assay [14] the test system is UO-31 renal.
Assay [15] concerns TK-10 renal.
Assay [16] concerns ACHN renal.
In assay [17] the test system is CAKI-1 renal.
In assay [18] the test system is A498 renal.
Assay [19] concerns CCRF-CEM leukemia.
Assay [20] has as its system MOLT-4 leukemia.

The panel holds about 83,000 compounds, 20% with a hit somewhere; the sample as a whole holds those more often.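 Testing used 96-well plates and a 48-hour single-concentration exposure. Example: -40 means 40% of the starting cells died.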 Unmarked numbers belong to inactive results. Calls of active or inactive are those of the source. The calls were made as follows: active = growth percent below 10; inactive = the rest.

Turning to `C=CCOC(=O)Nc1cccn([C@H](Cc2ccccc2)C(=O)NCCC(C)C)c1=O`, the growth in [1] was 111%; in assay [2], 99.7%; in assay [3] it was 91.1%; in [4], 85.9%; in assay [5], 101%; in assay [6], 92.3%. Moreover, the growth in [7] is 102%; in assay [8], 97.1%; in assay [9], 90.8%; in assay [10] it was 97.6%; in assay [11] it was 115%; in assay [12] it was 104%. Also, the growth is 98.7% in [13]; 88.7% in assay [14]; 111% in [15]; 103% in assay [16]; 89.8% in [17]; 114% in [18]. Moreover, the growth is 77.1% in assay [19] and 93.6% in [20].

On to `Cc1cc(N2CCCCC2)cc(C)c1-c1csc(NC(=O)c2ccncc2)n1`, for which the growth in assay [1] is 80.5%; in assay [2] it was 69%; in assay [3], 55.7%; in [4], 59.8%; in [5], 63%; in assay [6] it was 48.1%. Further, the growth in assay [7] is -8.97% (active); in [8] it was 45.1%; in assay [9], 47.1%; in [10], 64.9%; in assay [11], 95.6%; in assay [12], 32.9%. Also, the growth was 49.1% in assay [13]; 36.9% in [14]; 77.3% in [15]; 56.8% in assay [16]; 49.5% in [17]; 42.9% in assay [18]. Also, the figures for the growth in assay [19] and in assay [20] were 47.3% and 43.7%, respectively.

Turning to `COC1=CC(c2ccc[nH]2)=N/C1=C\c1[nH]c(C)c(CC(=O)NCc2ccccc2)c1C`, the growth in assay [1] is -26% (active); in [2], 15.1%; in assay [3], 58.3%; in [4], -1.25% (active); in [5] it was 18.7%; in [6], 12%. For the same compound, the growth in assay [7] was -64% (active); in [8] it was -30.5% (active); in assay [9], -76.1% (active); in [10], 22.1%; in assay [11], 16.7%; in [12], 21.1%. For the same compound, the growth is 29.1% in assay [13]; -17.4% (active) in assay [14]; 24.9% in assay [15]; 8.33% (active) in assay [16]; 1.97% (active) in assay [17]; -5.8% (active) in [18]. Moreover, the growth in assay [19] was 22.4%; in [20], 3.45% (active).

Turning to `COc1ccc(/C=C(\C#N)n2nnc3ccc(Cl)cc32)cc1`, the growth in [1] was 38.9%; in assay [2] it was 26.3%; in [3] it was 20.4%; in [4], 55.2%; in assay [5] it was 61.7%; in [6], 63.7%. Further, the growth in [7] was 81.7%; in assay [8], 62.3%; in assay [9] it was 56.9%; in assay [10], 71.4%; in assay [11], 62.9%; in [12], 90%. For the same compound, the growth is 52.4% in assay [13]; 50.2% in [14]; 77.6% in assay [15]; 45.6% in assay [16]; 46.3% in assay [17]; 79.7% in assay [18]. Besides, the growth in [19] was 45.5%; in assay [20], 83.7%.

In the case of `CN(c1cc2ncc(=O)[nH]c2cc1NC(N)=NCc1ccc(Cl)cc1)C1CCCCC1`, the growth is 99.9% in assay [1]; 22.7% in assay [2]; 58.2% in assay [3]; 63.5% in assay [4]; -4.07% (active) in [5]; 64.3% in [6]. Besides, the growth in [7] was 71.5%; in assay [8] it was 72.3%; in assay [9] it was -45.6% (active); in assay [10], 52.8%; in assay [11], 92.7%; in [12], 82.6%. The growth in [13] is 67.9%; in assay [14] it was 91%; in assay [15], 85.2%; in assay [16], 98.3%; in [17], 98.5%; in assay [18], 80.5%. Moreover, the growth is 21.9% in [19] and 35.5% in [20].

For `COc1ccc2cc1Oc1ccc(cc1)C[C@H]1c3c(cc4c(c3Oc3cc5c(cc3OC)CCN(C)[C@@H]5C2)OCO4)CCN1C`, the growth was 27% in [1]; 4.38% (active) in assay [2]; 71.4% in [3]; 75.9% in assay [4]; 26.8% in [5]; 43.9% in [6]. Further, the growth in assay [7] was -97% (active); in [8], 34.4%; in [9], -41.7% (active); in [10], -54.9% (active); in [11] it was 69.9%; in assay [12], 75.1%. Also, the growth in assay [13] is 60.3%; in [14] it was 60.6%; in assay [15] it was 44.8%; in [16], 63%; in assay [17] it was 70.8%; in assay [18] it was 32.2%. In addition, the growth was 21% in assay [19] and 31.5% in [20].

With `CCN(CC)c1ccc(\C=N/N=C(N)/C(N)=N\N=C/c2ccc(N(CC)CC)cc2)cc1`, the growth in assay [1] was 92.4%; in assay [2], 99.2%; in [3] it was 93%; in assay [4], 113%; in assay [5], 97.9%; in assay [6], 97.1%. For the same compound, the growth in [7] was 97.1%; in [8], 104%; in assay [9], 101%; in assay [10] it was 105%; in assay [11], 97.7%; in assay [12], 104%. In addition, the growth in assay [13] was 105%; in assay [14] it was 82.9%; in [15], 113%; in assay [16] it was 96.4%; in [17] it was 88.9%; in assay [18], 102%. The growth was 89% in assay [19] and 95.8% in assay [20].

As to `Cc1ccc2c(n1)C(=O)C(Br)=C(CC(C)C)C2=O`, the growth in assay [1] was 104%; in assay [2], 108%; in assay [3], 97.3%; in [4], 101%; in [5] it was 97.8%; in [6], 97.5%. The growth in assay [7] was 98.1%; in [8], 93.9%; in [9], 98.1%; in assay [10], 105%; in assay [11], 110%; in [12] it was 104%. Besides, the growth in [13] is 98.8%; in assay [14], 87.2%; in assay [15] it was 115%; in assay [16] it was 68.6%; in [17], 92.7%; in [18] it was 106%. For the same compound, the growth in [19] is 24.2%; in assay [20], 19.5%.

(Values after PubChem BioAssay (NCI).)
